TDP1 cell CPT: DT40-hTDP1 cell growth loss with CPT. chicken DT40 Tdp1-/-;hTDP1 cells + 20 nM CPT, ATP luminescence, 48 h. Potency, µM (top dose mostly 46.2 µM), without a hit: at the top dose activity change, negative = growth inhibition, usual class: inhibitors. hit rate 12% among 420,000; also: nearly all actives have a fitted effect of over 55% in size
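Chicken DT40 Tdp1-/- cells complemented with human TDP1, 400 cells/well, exposed to compounds plus 20 nM camptothecin for at least 48 h at 37 C; viability read as ATP content by CellTiter-Glo luminescence.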
HT1080-NT tox: kills 2HG-producing HT-1080-NT fibrosarcoma cells | HT-1080-NT fibrosarcoma viability, CellTiter-Glo ATP luminescence, 48 h | Potency, µM (titrated, usually from 46.1 µM), for the others: at the highest dose activity, negative = less viability, most hits filed as cytotoxic | hit rate 1.6% among 360,000 | AID 686970;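 also: NT is the 2HG producing partner of a matched IDH1 knockdown line; 0% = DMSO-treated cells and -100% = media-only wells without cells; nearly all actives have a fitted effect of over 55% in size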
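Viability by CellTiter-Glo luminescence after 48 h compound exposure at 37C of HT-1080-NT cells (750/well, RPMI, 5% FBS). % activity scaled between DMSO wells and medium-only wells, then curve-fitted and categorized by curve class.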
KB-V1 MDR tox: kills drug-selected multidrug resistant KB-V1 cells. KB-V1 MDR cells viability, CellTiter-Glo, 72 h. Potency, µM (doses to about 46.1 µM), most hits filed as cytotoxic. hit rate 3.4% among 400,000; also: nearly all actives have a fitted effect of over 60% in size
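Potencies derive from concentration-effect curves fitted to normalized luminescence (CellTiter-Glo) of KB-V1 cells treated for 72 h at 37 degrees C in phenol-red-free DMEM containing 10% FBS.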
TDP1 cell noCPT: qHTS for Inhibitors of human tyrosyl-DNA phosphodiesterase 1 (TDP1): qHTS in cells in absence of CPT; DT40 Tdp1-/- hTDP1 cells, no CPT, ATP luminescence, 48 h; Potency, µM (series often up to 46.2 µM), inactives show at the highest dose activity change, negative = growth inhibition, actives largely listed as inhibitors; hit rate 15% among 420,000; also: nearly all actives have a fitted effect of over 55% in size
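Chicken DT40 Tdp1-/- cells complemented with human TDP1, screened without camptothecin (DMSO vehicle only), 400 cells/well. Compounds pin-transferred, cells incubated at 37 °C for at least 48 hr. Growth read as ATP-dependent luminescence (CellTiter-Glo, 30 min at RT).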
HT1080 IDH1KD tx: HT-1080 IDH1 knockdown cell toxicity (counter line); HT-1080 IDH1 knockdown viability, ATP luminescence, 48 h; Potency, µM (doses to about 46.1 µM), without a hit: at the top dose activity, negative = toxicity, usual class: cytotoxic; hit rate 2% among 360,000; AID 686971;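 also: 0% = DMSO wells and -100% = cell-free medium wells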
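Luminescent ATP read-out (CellTiter-Glo, 10 min at room temperature) after 48 h compound exposure at 37 °C gave viability of IDH1-knockdown HT-1080 cells. Activity was normalised to DMSO and cell-free wells, then fitted as concentration-response curves.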
KB-3-1 tox: kills parental KB-3-1 adenocarcinoma cells. Potency, µM (series often up to 46.1 µM), usual class: cytotoxic. KB-3-1 viability, CellTiter-Glo ATP luminescence, 72 h. AID 1347075. hit rate 1.4% among 400,000; also: nearly all actives have a fitted effect of over 60% in size
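Cells are dispensed, compounds pinned in, plates held at 37 °C for 72 h, then CellTiter-Glo is added and luminescence read after 10 minutes. Cell line: parental KB-3-1 in phenol-red-free DMEM, 10% FBS.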
An asterisk follows results filed as active; i = inactive; u = inconclusive; x = not tested or not shown; ! = not active in a repeat. An excerpt weighted towards active compounds, which were near 19% of everything screened. Calls follow the shape of the dose curve; as a rule, active = well fitted curve in the direction sought with a large enough effect; inconclusive = small, poorly fitted or top-dose-only effect, or another doubt; inactive = no such curve, though single readings can be large; an effect the other way counts as inactive or inconclusive. Unless noted, % is scaled to controls: 0 for no effect and ±100 for the full control effect; potency is read from the fitted curve at half-maximal effect.

SMILES	TDP1 cell CPT	HT1080-NT tox	KB-V1 MDR tox	TDP1 cell noCPT	HT1080 IDH1KD tx	KB-3-1 tox
CN(C)c1ccc(-c2nc(-n3ccnc3)c3ccccc3n2)cc1	13µM*	x	x	18µM*	x	x
COc1ccc(N(CC2CO2)S(=O)(=O)c2ccccc2)cc1 (stereo unspecified)	u	-26%	i	u	u	i
NCCSC1CC(=O)N(Cc2ccc(F)cc2)C1=O (stereo unspecified)	-19%	15%	i	-1%	0%	i
CCCCCCCCN1C(=O)[C@H](CC(=O)NCC23CC4CC(CC(C4)C2)C3)C[C@@]2(C(=O)OCC)CCCC=C12	u	12%	i	18µM*	3%	16µM*
CC(C)(C)c1ccc(C(=O)C[n+]2cc(Br)cc(Br)c2)cc1	u	x	i	u	x	i
CCOC(=O)C1CCN(Cc2cnc(NC(=O)OC)s2)CC1	-8%	-3%	i	8%	3%	i
COCC(C)OC(=O)c1c(N)n(-c2ccc(OC)c(OC)c2)c2nc3ccccc3nc12 (stereo unspecified)	-3%	-3%	i	-10%	17%	i
CCOc1ccc(C(=O)NC(=S)NC2CCCC2)cc1[N+](=O)[O-]	u	-1%	i	u	-3%	i
CCOc1ccc(NC(=O)CC2C(=O)N(c3ccc(F)cc3)C(=O)N2CCc2sccc2C)cc1 (stereo unspecified)	-111%	x	u	23µM*	x	i
N#CCc1ccc(OCCCN2CCC(C(O)(c3ccccc3)c3ccccc3)CC2)cc1	23µM*	21µM*	18µM*	21µM*	u	u
COc1cccc(/C(C#N)=C/c2c(-c3ccc(Cl)cc3)nc3c(C)cccn23)c1	21µM*	-4%	i	18µM*	-17%	u
CN(C(=O)c1cccc(NC(=O)Cc2ccc(NC(=O)C3CCCN(C(=O)c4ccccc4)C3)cc2)c1)C1CCC1 (stereo unspecified)	u	7%	i	u	13%	i
Cc1ccccc1OCCC(=O)OCC(=O)Nc1ccc(N2CCOCC2)cc1	16µM*	1%	i	u	-27%	i
C[N+](C)(C)c1ccc(/C=N/Nc2nc(Cl)c(C#N)c(Cl)c2Cl)cc1	u	1%	i	23µM*	-2%	i
COCCNC(=O)C1(C)Cc2c(-c3ccc(NC(C)=O)cc3)ccnc2O1 (stereo unspecified)	u	16%	i	u	8%	i
Cc1nc(NCc2ccccc2)sc1C(=O)Nc1ccccc1	-1%	-4%	u	u	-14%	i
COc1ccccc1Nc1nn2c(=O)c3ccc(C(=O)NCCC4=CCCCC4)cc3nc2s1	1.5µM*	x	u	3.3µM*	x	u
CCc1ccc(NC(=O)c2cc(=O)c3ccc(C)c(C)c3o2)cc1	4.1µM*	x	5.8µM*	3.3µM*	x	i
CN(CC(=O)Nc1ccc(N2CCOCC2)cc1)C(=O)CCCOc1ccc(Cl)cc1Cl	9.2µM*	u	i	u	-28%	i
O=C(NCc1ccco1)c1nc2c(nnn2Cc2ccccc2Cl)c(=O)[nH]1	u	18µM*	i	u	u	u
CCc1ccc(-c2nc(CN3CCC(C(=O)NCCc4ccc(Cl)cc4)CC3)c(C)o2)cc1	-10%	x	i	u	x	i
CC1(C)CC2CC(C)(CN2C(=S)Nc2ccccc2F)C1 (stereo unspecified)	21µM*	0%	i	13µM*	0%	i
COCCNC(=S)N(C)C1(c2ccccc2Cl)CCCCC1=O (stereo unspecified)	13%	-1%	i	0%	7%	i
CCOc1cccc2sc(N(CCCN(C)C)C(=O)c3ccc(C(=O)c4ccccc4)cc3)nc12	u	26µM*	i	-5%	u	i
CCNc1nc(NCC)nc(N(C)N)n1	u	15%	i	u	8%	i
SMILES	TDP1 cell CPT	HT1080-NT tox	KB-V1 MDR tox	TDP1 cell noCPT	HT1080 IDH1KD tx	KB-3-1 tox
CC(C)OC(=O)C(=O)NNc1ccccc1	-1%	7.3µM*	i	-17%	9.2µM*	u
O=C(COc1ccccc1Br)NCCc1nc2ccccc2[nH]1	-28%	4%	15µM*!	-22%	7%	i
Cc1nc(NC(=O)COC(=O)CCc2ccccc2)c(Cl)cc1Cl	1%	11%	i	-29%	0%	i
CC(=O)Nc1cccc(NC(=O)C(=O)c2cn(CC(=O)N3CCCCC3)c3ccccc23)c1	23µM*	-16%	i	u	-19%	i
O=S(=O)(c1ccc(F)cc1)N1CCN(c2nc(-c3ccccc3)nc3ccccc23)CC1	u	x	i	13µM*	x	u
Cc1ccc(CNC(=O)c2cnn(-c3ccc(F)cc3F)c2C2CCN(C(=O)OC(C)(C)C)CC2)cc1	u	x	i	u	x	i
CN(C)C(=O)c1cccc(-c2cnc3c(NC=O)cc(-c4ccc(N(C)C)cc4)cn23)c1	18µM*	u	i	u	-24%	i
CC(C)NC(=O)c1c(O)c2cccc3c2n(c1=O)CCC3	u	7%	i	-8%	2%	i
O=C(Nc1c(-c2ccc(Cl)cc2)[nH][nH]c1=O)c1ccc(Br)cc1	-15%	10%	i	-2%	1%	i
FC(F)(F)c1cnc(NNC(=S)Nc2ccccc2Cl)c(Cl)c1	u	u	u	18µM*	u	16µM*
CCOC(=O)C1(C)CCCN(C(=O)c2cc(C#N)cs2)C1 (stereo unspecified)	5%	31%	i	-1%	2%	i
Cc1cc2cc(CN(CC3CCCO3)C(=S)NCc3ccco3)c(=O)[nH]c2cc1C (stereo unspecified)	u	-9%	i	16µM*	-6%	i
O=C(Cn1ccn(-c2ccc(F)c(F)c2)c(=O)c1=O)NCc1ccccc1	1%	x	x	1%	x	x
CCOc1ccc(CNC(=O)C2Cc3cc(S(=O)(=O)N4CCCCCC4)ccc3N2C(C)=O)cc1 (stereo unspecified)	u	x	i	u	x	i
CSCCC(NC(=O)c1ccccc1Cl)C(=O)NNC(=O)c1ccncc1 (stereo unspecified)	-3%	0%	i	-1%	-10%	i
